# The whole screen tested about 310,000 compounds, of which about 14,000 (4.5%) showed an effect of 50% or more. Effects have a minus sign here. Shown is part of a subset that was picked to be rich in strong results.
# Biological target: human ether-à-go-go-related gene (hERG) potassium channel (human, UniProt Q12809)
# Assay: primary screen, population patch clamp on CHO cells stably expressing hERG; higher = less effect of the substance
# 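Also: peak tail current of the secondary pulse compared with the same well before compound.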
# human ether-à-go-go-related gene (hERG) potassium channel, sequence (Q12809 whole entry, looked up): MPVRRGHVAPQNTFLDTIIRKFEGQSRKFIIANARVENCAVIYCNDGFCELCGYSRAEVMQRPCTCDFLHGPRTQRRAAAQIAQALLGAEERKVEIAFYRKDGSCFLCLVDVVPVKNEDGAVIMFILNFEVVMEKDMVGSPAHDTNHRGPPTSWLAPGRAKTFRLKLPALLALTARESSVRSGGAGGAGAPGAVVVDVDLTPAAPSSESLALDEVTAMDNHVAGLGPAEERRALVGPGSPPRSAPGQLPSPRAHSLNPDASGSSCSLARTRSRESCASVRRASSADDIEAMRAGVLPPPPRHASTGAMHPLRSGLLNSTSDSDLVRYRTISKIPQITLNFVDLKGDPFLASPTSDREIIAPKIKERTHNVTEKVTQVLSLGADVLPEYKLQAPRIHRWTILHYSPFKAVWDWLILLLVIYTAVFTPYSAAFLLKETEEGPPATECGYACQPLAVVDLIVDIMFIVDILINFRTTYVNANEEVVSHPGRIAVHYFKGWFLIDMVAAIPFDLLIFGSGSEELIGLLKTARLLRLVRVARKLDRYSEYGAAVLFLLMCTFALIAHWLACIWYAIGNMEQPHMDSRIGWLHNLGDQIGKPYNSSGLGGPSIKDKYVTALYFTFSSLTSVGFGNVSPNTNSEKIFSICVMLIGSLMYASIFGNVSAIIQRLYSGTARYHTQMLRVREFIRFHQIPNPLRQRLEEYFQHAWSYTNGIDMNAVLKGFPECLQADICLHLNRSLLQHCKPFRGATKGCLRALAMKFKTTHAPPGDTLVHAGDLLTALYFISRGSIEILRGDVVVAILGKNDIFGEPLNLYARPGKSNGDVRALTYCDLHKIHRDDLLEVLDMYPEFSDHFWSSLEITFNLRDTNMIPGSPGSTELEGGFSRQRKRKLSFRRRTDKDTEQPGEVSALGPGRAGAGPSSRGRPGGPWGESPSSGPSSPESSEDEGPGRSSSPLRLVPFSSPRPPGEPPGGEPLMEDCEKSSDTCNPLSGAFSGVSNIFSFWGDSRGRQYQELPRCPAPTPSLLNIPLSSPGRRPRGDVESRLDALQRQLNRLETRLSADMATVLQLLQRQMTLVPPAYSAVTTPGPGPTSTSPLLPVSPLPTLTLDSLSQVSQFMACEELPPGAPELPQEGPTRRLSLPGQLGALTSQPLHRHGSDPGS
row,Structure (SMILES),"hERG current change (%, negative = inhibition) at 10uM [%]"
1,Cc1ccc(-n2c(N)cc(=O)nc2SCC(=O)NC2CCCCC2)cc1C,8.7
2,CC1(C)CC(NC(=O)c2ccc(Cl)c(S(=O)(=O)N(Cc3ccccc3)c3ccccc3)c2)CC(C)(C)N1,-62.3
3,O=C(NNC(=O)c1ccccc1Br)c1cccc(Cl)c1,-7.94
4,COCCCNc1nc(-c2ccc(Cl)cc2)nc2ccccc12,-1.64
5,OCC1CCCN1C(=S)Nc1ccccc1 (stereo not shown),3.84
6,Cc1cc(=O)oc2cc(OCC(=O)N/N=C/c3ccccc3O)ccc12,23.9
7,CC(NS(=O)(=O)OCC(Cl)(Cl)Cl)c1ccccc1 (stereo not shown),9.74
8,CCNC(=O)CC1SC(=Nc2ccc(Cl)cc2)N(CC)C1=O (stereo not shown),-0.837
9,Cc1ccc(NCc2nnc(SCC(=O)N3CCCCC3)n2CC2CCCO2)c(C)c1 (stereo not shown),-5.62
10,Cc1cccc(-n2c(SCC(=O)Nc3nnc(C)s3)nnc2-c2ccoc2C)c1,-63.9
11,Cc1cccc(N(Cc2ccccc2)C(=O)c2ccc(C)c(S(=O)(=O)N3CCOCC3)c2)c1,-17.6
12,COc1ccc(CCNC(=O)CCCn2c(SCC#N)nc3ccccc3c2=O)cc1OC,-12.7
13,COc1ccc(CN2CCN(c3ccccn3)CC2)c(OC)c1C.O=C(O)C(=O)O,-37.1
14,COc1ccc(N2CCN(C(=O)c3ccc(Br)cc3)CC2)c([N+](=O)[O-])c1,-72.3
15,Cc1nc2scc(-c3cccs3)c2c(=O)n1CC(=O)O,5.83
16,CCOC(=O)c1cc(-c2ccccc2)n(CCC(=O)N2CCN(c3ccc(OC)cc3)CC2)c1C,-25.5
17,CC1CCN(C(=O)COC(=O)c2cc([N+](=O)[O-])ccc2N2CCOCC2)CC1,-15
18,CCOC(=O)N1CCC(N2Cc3cccc(C(=O)Nc4ccc(F)cc4)c3C2=O)CC1,-55.3
19,Cc1ccn2c(NC3CCCC3)c(-c3ccncc3)nc2c1,-10.2
20,CCS(=O)(=O)NCc1csc(-c2ccccc2)n1,18
21,C/C(=C\c1ccccc1)C(=O)N1CCN(Cc2ccc3c(c2)OCO3)CC1,-51.6
22,CCCCNC(=O)[C@H]1N2C(=O)c3c(ccc(OC)c3OC)C2SC1(C)C (stereo partly shown),12.8

row,Structure (SMILES),"hERG current change (%, negative = inhibition) at 10uM [%]"
1,CN1CCN(C(=O)/C=C/c2ccccc2)CC1,4.5
2,COc1ccccc1C(=O)Nc1ccnn1C1CCN(C(=O)c2cnsn2)CC1,-62.2
3,COc1ccc2cc1Oc1ccc(cc1)CC1c3c(cc(OC)c4c3Oc3cc5c(cc3O4)CCNC5C2)CCN1C (stereo not shown),0.681
4,Cc1ccc(C(=O)Oc2coc(CSc3nnc(NC(=O)C4CC4)s3)cc2=O)cc1,16.6
5,CCc1ccccc1NC(=O)C1CCN(C(=O)c2cccs2)CC1,-24.3
6,O=C(COc1ccccc1-c1ccccc1)NCc1ccco1,-28
7,Cc1cc(C)c2cc(C(=O)N3CCC(N4CCCCC4)CC3)[nH]c2c1,-69.2
8,Cc1cc(=O)[nH]c(N/N=C/c2ccc(Br)s2)n1,-13.9
9,Cc1c(C(=O)NCc2cccnc2)sc2nc(-c3ccccc3)cn12,-55.2
10,CCCCn1c(=NC(=O)c2ccco2)c(C(=O)OCC)cc2c(=O)n3cccc(C)c3nc21,-81.6
11,C/C(=N\NC(=O)c1cc(-c2ccncc2)nc2ccccc12)c1ccc(OC(F)F)cc1,-56.1
12,COc1ccc(S(=O)(=O)N2CCc3ccccc32)cc1C(=O)O,-6.25
13,CCn1cc(-c2cc(C(F)(F)F)n3nc(C(=O)O)cc3n2)c(C)n1,-8.81
14,CC1CCCCN1C(=O)CSc1nc2ccccc2[nH]1 (stereo not shown),25.8
15,COc1ccccc1CNC(=O)c1cnccn1,0.0654
16,COc1ccc(C(CNC(=O)c2cc3ccccc3o2)N2CCCCC2)cc1 (stereo not shown),-51.6
17,CC(C)OCCCN(C)C1CCN(S(=O)(=O)c2csc(C(N)=O)c2)CC1,13.1
18,COC(=O)c1cn(NC(=O)c2ccc([N+](=O)[O-])cc2Cl)c(=O)c2ccccc12,-5.68
19,CCOC(=O)Nc1cccc(Nc2ccccc2)c1,-74.8
20,Cc1ccccc1C(=O)NC1CCN(CC(=O)Nc2ccc3c(c2)OCO3)CC1,-47.3
21,O=S1(=O)N=C(N2CCc3ccccc3C2)c2ccccc21,-39
22,CN(CC(N)=O)S(=O)(=O)c1ccc(F)cc1,-15.7

row,Structure (SMILES),"hERG current change (%, negative = inhibition) at 10uM [%]"
1,COc1ccc(C)cc1NC(=O)C(Sc1nnc(Nc2cc(C)ccc2OC)s1)c1ccccc1 (stereo not shown),0.631
2,CN1CCN(C(=O)CCN2C(=O)/C(=C/c3ccccc3Cl)SC2=S)CC1,9.65
3,Cc1ccc(CN2CC(C(=O)O)CC2=O)cc1 (stereo not shown),6.55
4,CC(=O)Nc1ncc(Cc2cc(Cl)ccc2Cl)s1,-1.4
5,Cc1ccc(CCN2CC(C(=O)NCc3ccc4c(c3)OCO4)CC2=O)cc1 (stereo not shown),-37.2
6,Br.CCn1c2c(c(=N)c3c1CCC3)CCC2,0.642
7,CCOc1ccc(CCNC(=O)Cn2c(-c3nonc3N)nc3ccccc32)cc1OCC,-3.72
8,Cc1c(C(=O)Nc2ccc3c(c2)OCCO3)oc2ccc(Br)cc12,0.46
9,O=C(CN(C(=O)c1ccc(Cl)cc1)N1C(=O)C2CCCCC2C1=O)c1ccc(Cl)cc1 (stereo not shown),15.1
10,c1ccc(Oc2ccc(-c3ccnc4ncnn34)cc2)cc1,10.7
11,CCN(C(=O)COc1ccccc1)C1CCCCC1,7.42
12,COc1ccc2nc(C)cc(Nc3ccccc3O)c2c1.Cl,-20.3
13,Cc1ccc(OCc2cc(C(=O)N3CCC(Oc4cccnc4)CC3)no2)cc1C,-56.7
14,COc1ccc(Cl)cc1Nc1nc(N)c2ccccc2n1.Cl,20.4
15,O=C(Nc1ccc(F)c(Cl)c1)C1CCCN(c2cnccn2)C1 (stereo not shown),-24.9
16,COCc1cc(CN2CCCC(C(=O)c3cccc(C(F)(F)F)c3)C2)ccc1OC (stereo not shown),-63.1
17,Cc1ccc2c(c1)nnc1nnc(SCC(=O)O)n12,3.45
18,Cc1nn(Cc2c(F)c(F)c(F)c(F)c2F)c(C)c1NC(=O)c1cccc(COc2ccc(Cl)cc2)c1,2.49
19,CCCCOc1ccc(C(=O)C(CN2CCOCC2)c2ccccc2)cc1 (stereo not shown),-1.42
20,Cc1ccc(NC(=O)N2CCCc3ccccc32)cc1,-6.25
21,COC(=O)c1ccc(NC(=O)CSc2nnc(C3CC3)n2C)cc1,-4.59
22,O=C(NCCc1ccccc1)c1cccnc1,7.59

row,Structure (SMILES),"hERG current change (%, negative = inhibition) at 10uM [%]"
1,O=C(O)c1c2c(nc3ccccc13)CCCCC2,15.8
2,O=C(Nc1c2c(nn1-c1cccc(Cl)c1)CS(=O)(=O)C2)C1CC1,-66.9
3,COC(=O)C1CCN(c2ccc([N+](=O)[O-])cc2[N+](=O)[O-])CC1,-0.88
4,CCc1ccccc1NC(=O)CNC(=O)c1cc(C2CC2)nn1-c1ccccc1,-28.8
5,OCc1cn(-c2ccccc2)nc1-c1ccc2c(c1)OCCO2,5.83
6,O=[N+]([O-])c1ccc2cn(-c3ccccc3)nc2c1,-0.226
7,Cc1ccccc1NCc1ccc([N+](=O)[O-])s1,-38.8
8,CC(C)Oc1ccc(C(=O)O)cc1,16.5
9,COc1ccc(CN2C(=O)NC3(CCOc4ccccc43)C2=O)cc1F (stereo not shown),-13.4
10,CN1CCN(CC(=O)Nc2cccc([N+](=O)[O-])c2)CC1,3.24
11,O=C1N[C@@H](Cc2cn(S(=O)(=O)c3ccccc3)c3ccccc23)C(=O)N[C@H]1Cc1ccccc1,14.9
12,COc1ccccc1-n1cnnc1SCC(=O)c1ccc[nH]1,-0.89
13,CC(=O)c1ccc(N2Cc3ccccc3C2=NC(=O)c2cccs2)cc1,-20.6
14,Clc1cc(Br)ccc1OCCOCCN1CCOCC1,-36.7
15,CCC1CCCCN1CC(O)COCc1cccc(OC)c1 (stereo not shown),3.15
16,COc1ccc(S(=O)(=O)NC(C)C(=O)NCc2ccccn2)cc1Cl (stereo not shown),7.6
17,COc1ccc(C2CC(c3ccc(OC)c(OC)c3)=NN2C(=O)c2ccccc2)cc1 (stereo not shown),9.33
18,Cc1ncc(C[n+]2csc(CCOC(=O)CC34CC5CC(CC(C5)C3)C4)c2C)c(N)n1.Cl.[Cl-],-4.79
19,CCOc1cc(-c2nc(C)c(C(C)=O)n2O)ccc1OCC(=O)Nc1ccccc1,-0.49
